Compounds with a hit are over-represented: about 2.4% of the library has one in this group of screens.
Cruzain noTriton: inhibitors of Trypanosoma cruzi cruzain without detergent; purified cruzain, Z-FR-AMC fluorescence, no detergent; 200,000 compounds, 2.3% hits; AID 1476; Potency, µM, hits mostly inhibitors; P25779; also: nearly all actives have a fitted effect of over 40% in size
Target sequence (P25779 123-467 limits assumed): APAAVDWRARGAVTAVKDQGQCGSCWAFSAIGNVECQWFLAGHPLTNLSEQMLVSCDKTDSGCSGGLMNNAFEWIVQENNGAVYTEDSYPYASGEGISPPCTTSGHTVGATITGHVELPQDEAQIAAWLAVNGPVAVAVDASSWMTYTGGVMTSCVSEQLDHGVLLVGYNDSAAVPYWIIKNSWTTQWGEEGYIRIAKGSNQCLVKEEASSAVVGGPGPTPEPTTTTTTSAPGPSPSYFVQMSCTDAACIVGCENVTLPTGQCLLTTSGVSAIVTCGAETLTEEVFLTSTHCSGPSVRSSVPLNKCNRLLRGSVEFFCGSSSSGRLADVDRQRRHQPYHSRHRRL
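Detergent-free condition (0.00005% Triton X-100) in acetate buffer pH 5.5 with DTT. 1.5 nM enzyme and compound were pre-mixed 15 min, then 2 uM Z-FR-AMC substrate added; reaction progress from fluorescence change between first and third reads (60 s).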
Cruzain inh Det: cruzain (T. cruzi) inhibition with detergent | P25779 | purified cruzain, Z-FR-AMC fluorescence, 0.01% Triton | Potency, µM, usual class: inhibitors | 200,000 compounds, 0.43% hits; also: nearly all actives have a fitted effect of over 40% in size
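Cruzain (1.5 nM) preincubated 15 min at RT with compound in 100 mM sodium acetate pH 5.5, 5 mM DTT, 0.01% Triton X-100. Reaction started with 2 uM Z-FR-AMC; AMC fluorescence (ex 360/em 450 nm) change over 60 s gave rate.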
Of the large screens only hits and unclear results are named; the others gave an inactive call. Calls follow the shape of the dose curve; as a rule, active = well fitted curve in the direction sought with a large enough effect; inconclusive = small, poorly fitted or top-dose-only effect, or another doubt; inactive = no such curve, though single readings can be large; an effect the other way counts as inactive or inconclusive.

O=C(O)c1oc(C(=O)O)c(C(=O)O)c1C(=O)O	none
CCCNC(=O)Cn1nc(-c2ccc(C)c(C)c2)c2cnc3ccc(F)cc3c21	none
CC(C)Oc1cccc(C(=O)Nc2ccc(-c3nc4cc(Cl)cc(Cl)c4o3)cc2)c1	none
COc1ccc2nc(-c3ccco3)c(-c3ccco3)nc2c1	Cruzain noTriton 3.98µM, Cruzain inh Det 11.2µM
Cc1cc2oc(C(=O)Nc3ccc(S(=O)(=O)Nc4ncccn4)cc3)cc(=O)c2cc1C	none
Cn1c(C(=O)NCc2ccc3c(c2)OCO3)cc2sccc21	none
Cc1ccc(C2c3[nH]c4ccccc4c3CCN2C(=O)CCc2ccccc2)cc1 (stereo not drawn)	Cruzain noTriton inconclusive
Cc1cc(-c2ccc(S(=O)(=O)Nc3cccc(Cl)c3C)cc2)on1	none
N#CCCn1c(=O)c(-c2cccs2)nc2cnc(Oc3ccccc3)nc21	none
C/C(=N/NC(=O)c1ccc(C)s1)c1cccc(NC(=O)COc2ccc(Cl)cc2Cl)c1	Cruzain noTriton 13µM
NC1=C(c2ccc(F)cc2)C(=O)CS1	Cruzain noTriton 16µM, Cruzain inh Det inconclusive
C(CCOCC1CO1)COCC1CO1 (stereo not drawn)	none
O=C(Nc1ccccc1N1CCN(C(=O)c2ccccc2)CC1)c1cc2ccccc2o1	Cruzain noTriton 0.16µM
Cc1cccc(OCCCn2c(CCNC(=O)C(C)C)nc3ccccc32)c1	none
O=C(O)/C=C\C(=O)Nc1ncn[nH]1	none
O=C(c1ccccc1)c1ccc2nc(-c3ccc(NC(=O)c4ccccc4Br)cc3)[nH]c2c1	none
CCOc1ccc2c(c1)nc(SCC(=O)c1ccc(Br)s1)n2C	Cruzain noTriton 25.1µM
O=[N+]([O-])c1ccc(C2=Nn3c(nnc3-c3ccc(Cl)cc3)SC2)o1	none
COc1ccc(C(=O)Nn2c(SCc3ccc([N+](=O)[O-])cc3)nc3ccccc3c2=O)cc1	Cruzain noTriton 32µM
Cc1ccc(-c2csc(NC(=O)COc3ccc(N(C)S(=O)(=O)c4ccc(C)cc4)cc3)n2)cc1	Cruzain noTriton 6.3µM
CCOC(=O)c1c(NC(=O)c2ccccc2N(C)S(=O)(=O)c2ccccc2)sc2c1CCCC2	Cruzain noTriton 20µM
Cc1ccc(NC(=O)CCCN2C(=O)/C(=C/C=C/c3ccccc3)SC2=S)cc1	Cruzain noTriton 31.6µM
Cc1cc(NC(=O)c2ccc(F)cc2F)n(-c2nc3ccccc3[nH]2)n1	Cruzain noTriton 20µM
COc1ccc(Nc2ncnc3sc(-c4ccccc4)cc23)cc1	Cruzain noTriton 32µM
Cc1ccc(S(=O)(=O)CCC(=O)OCC(=O)Nc2ncc(Cl)cc2Cl)cc1	none
COc1ccc(/C=N/NC(=S)Nc2ccccc2[N+](=O)[O-])cc1O	none
Clc1nc(Nc2ccccc2)nc(Nc2ccccc2)n1	none
COc1ccc(NC(=O)CN(c2ccc([N+](=O)[O-])cc2)S(=O)(=O)c2ccccc2)c(OC)c1	none
CCOC(=O)c1c(NC(=O)CS(=O)(=O)c2ccc(Cl)cc2)sc2c1CCCC2	none
CCc1ccc2occ(CC(=O)Nc3nnc(C)s3)c2c1	Cruzain noTriton inconclusive
CCOC(=O)c1c(C)oc2nc(C)nc(NCc3cccc(Cl)c3)c12	none
Cc1c(Cl)cccc1-c1ccc(CNCCSc2nnnn2-c2ccccc2)o1	Cruzain noTriton 7.9µM, Cruzain inh Det 13µM
C[C@H]1OC(OC2C(O)[C@@H](O)C(OC3C(O)[C@@H](O)C(O)O[C@@H]3CO)O[C@@H]2CO)[C@H](O)C(O)C1N[C@H]1C=C(CO)[C@@H](O)[C@H](O)C1O (stereo partly drawn)	none
C[C@@H](N)Cn1ccc2cc(F)c(Cl)cc21	none
CCCCOc1ccc(C(=O)NCC(=O)OC2CCOC2=O)cc1 (stereo not drawn)	Cruzain noTriton inconclusive, Cruzain inh Det 20µM
CC(=O)c1sc(NC(=O)c2cc(-c3ccccc3)nn2-c2ccccc2)nc1C	none
O=C(Cc1ccccc1)Nc1ccc(N2CCCC2)cc1	Cruzain noTriton 13µM, Cruzain inh Det inconclusive
COc1ccc(-c2nn(-c3ccccc3)cc2/C=C/C(=O)OCC(=O)Nc2ccc(C#N)cc2)cc1	Cruzain noTriton inconclusive
N#Cc1c(N2CCCC(O)C2)nc(N)c2c(N)nc3c(c12)CC(=O)N3C12CC3CC(CC(C3)C1)C2 (stereo not drawn)	none
COc1ccc(C2Nc3ccccc3C(=O)N2Cc2ccco2)cc1COc1ccc(NC(C)=O)cc1 (stereo not drawn)	Cruzain noTriton inconclusive
Cc1ccc(NC(=O)Cc2nnc(SCC(=O)c3ccc(Br)cc3)n2C)cc1Cl	Cruzain noTriton 13µM
COc1ccc(-c2nnc(-c3ccc(N)cc3)o2)cc1	none
CCOc1cccc(C2c3[nH]c4ccccc4c3CCN2C(=O)CSc2ccccc2)c1 (stereo not drawn)	Cruzain noTriton inconclusive
Cc1ccccc1NC(=O)Cn1cc(S(=O)(=O)N2CCCC2)c(S(=O)(=O)N2CCCC2)c1	none
O=C(CSc1nc(-c2ccc(F)cc2)nc2c1Cc1ccccc1O2)Nc1cccc(C(=O)O)c1	none
Cc1ccc2c(c1)-c1onc(C(=O)N3CCN(c4ccc(Cl)cc4)CC3)c1CO2	Cruzain noTriton inconclusive
Cc1ccc(NS(=O)(=O)c2ccc3c(c2)C(=O)c2ccccc2C3=O)c(C)c1	none
CCc1ccc(N2C(=O)NC(=O)/C(=C\c3cccn3CCOc3ccc(C(C)C)cc3)C2=O)cc1	Cruzain noTriton 10µM
O=C(CCNS(=O)(=O)c1ccc2c(c1)CCN2C(=O)C1CC1)Nc1ccc(F)cc1F	none
CN=C(N)/N=C(\N)Nc1cc2ccccc2c2ccccc12	none
O=C1CCCCC(=O)N(c2ccccc2)c2ccccc21	none
CCOC(=O)c1c(NC(=O)CSc2nc3ccccc3c(=O)n2-c2ccc(F)cc2)sc(C(C)=O)c1C	Cruzain noTriton 7.9µM
CCC(=O)N1CCc2cc(CNC(=O)C(CC)c3ccccc3)ccc21 (stereo not drawn)	none
O=c1c(-c2ccc(Cl)cc2)nc2cnc(N3CCOCC3)nc2n1C[C@H]1CCCO1	none
COC(=O)c1c(NC(=O)c2ccccc2N(C)S(=O)(=O)c2ccccc2)sc2c1CCCC2	Cruzain noTriton 25.1µM
COc1ccc(C)cc1NCc1cc(=O)oc2cc(-c3ccccc3)c(O)cc12	Cruzain noTriton 31.6µM
O=C(Nc1ccc2nc(-c3cccs3)[nH]c2c1)c1ccco1	Cruzain noTriton 20µM
C=CCn1c(O)c(N=NC(=O)OC(C)(C)C)c2ccccc21	none
O=C(c1ccc(Br)cc1)N1CCN(CCc2ccncc2)CC1	none
c1ccc(Cc2nnc3sc(Nc4ccccc4)nn23)cc1	Cruzain noTriton 25.1µM
CCOC(=O)c1oc2ccccc2c1NC(=O)COc1ccc(F)cc1	Cruzain noTriton 13µM
COc1ccc(NC(=O)c2ccccc2NC(=O)CSc2ccc(Cl)cc2)cc1	Cruzain noTriton 13µM
